Results: the supplement of paper PMC3334620
The full ranking holds about 33,000 sequences; the median of “E-score (-0.5 to 0.5)” is about -0.032, and the highest 2% start at about 0.36. Many of the other results were omitted from the sample, so the highest values are more common in it than they were.

Each sequence was assayed against T1, Sko1 (UniProt Q02100) (assay: PBM E-score (8-mer binding enrichment) (E-score (-0.5 to 0.5)); higher = stronger / more preferred TF binding). Details: protein concentration: 200 nM; construct: GST-full length.
T1 sequence: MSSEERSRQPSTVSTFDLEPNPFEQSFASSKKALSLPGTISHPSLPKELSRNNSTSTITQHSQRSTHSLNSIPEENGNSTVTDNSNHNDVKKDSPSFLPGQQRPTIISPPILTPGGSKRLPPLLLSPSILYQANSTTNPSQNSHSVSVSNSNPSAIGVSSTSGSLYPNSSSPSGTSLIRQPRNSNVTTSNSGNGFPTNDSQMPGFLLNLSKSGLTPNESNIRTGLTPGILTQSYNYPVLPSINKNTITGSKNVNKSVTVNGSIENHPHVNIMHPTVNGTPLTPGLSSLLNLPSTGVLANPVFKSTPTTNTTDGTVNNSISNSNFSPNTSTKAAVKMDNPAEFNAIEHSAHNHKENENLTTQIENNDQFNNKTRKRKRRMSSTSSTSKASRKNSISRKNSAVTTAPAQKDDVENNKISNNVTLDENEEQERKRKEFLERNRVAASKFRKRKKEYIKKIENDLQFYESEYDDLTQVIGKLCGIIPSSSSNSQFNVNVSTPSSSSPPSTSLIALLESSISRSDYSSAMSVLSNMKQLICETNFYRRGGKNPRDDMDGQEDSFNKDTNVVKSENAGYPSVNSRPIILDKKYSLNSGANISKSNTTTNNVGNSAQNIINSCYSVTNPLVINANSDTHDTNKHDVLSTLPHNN
Method in brief: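 Bound GST-tagged yeast transcription factors, applied at about 100-200 nM to double-stranded universal all-10-mer Agilent arrays, were detected with fluorescent anti-GST. Scans were normalised with masliner. A modified Wilcoxon-Mann-Whitney statistic, the E-score, was assigned to each ungapped eight-base word pooled with its reverse complement by the Universal PBM Analysis Suite.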

| Sequence | PBM E-score |
| --- | --- |
| CCCTAGAG | -0.32 |
| GCGTACTA | 0.232 |
| CAAAGGGC | -0.252 |
| ACTCTTGG | -0.179 |
| AAGTGTAG | 0.0389 |
| TGACGAAA | 0.463 |
| CCCTGGCA | -0.34 |
| AACGTGAA | 0.14 |
| ACGTATCA | 0.438 |
| CCGCTCAC | -0.0552 |
| TCACGTCA | 0.484 |
| ATCAGATC | -0.0621 |
| GATCAAAA | 0.0898 |
| AGCACGTC | 0.309 |
| GTACGCGA | 0.277 |
| CAATGATG | 0.381 |
| ACTGACGC | 0.334 |
| TATCAGCA | 0.0232 |
| ACGTGGTG | 0.376 |
| TAGATAGA | 0.0341 |
| TGAGTACA | -0.0184 |
| GACGTACC | 0.433 |
| GCCTGTCA | -0.157 |
| ATACGTGA | 0.426 |
| AGCAGGGC | -0.225 |
| ACAACGCC | 0.0338 |

| Sequence | PBM E-score |
| --- | --- |
| AGTAATTA | 0.263 |
| AATCGTTA | 0.23 |
| AAGCGTCA | 0.353 |
| AGGACGTC | 0.363 |
| ACGCACAG | 0.254 |
| CATGACCG | 0.0181 |
| GGTAGATA | 0.0735 |
| AACACGCC | -0.0487 |
| CACGTCGC | 0.235 |
| GTAATATA | 0.374 |
| AGAGACGA | 0.0256 |
| GAAGCACC | -0.0674 |
| AGATCGAA | 0.0696 |
| AATCCTGG | -0.199 |
| TACGCATA | 0.368 |
| TCGTATAA | 0.221 |
| ATGAGTCC | 0.0501 |
| ACGTTACC | 0.297 |
| ATCGTCAC | 0.385 |
| CCTGACGC | 0.0655 |
| CCCCGTAG | -0.2 |
| AACCGTTG | -0.00171 |
| GACGTCCC | 0.217 |
| CTGACCTC | -0.296 |
| CGAACGTC | 0.238 |
| CACTGTCG | -0.11 |

| Sequence | PBM E-score |
| --- | --- |
| ACGTAACG | 0.469 |
| CACCTTCG | -0.136 |
| ACCTACGC | 0.293 |
| GTCACGCA | 0.25 |
| AGGTCAAT | 0.0656 |
| AGAGTTCC | -0.269 |
| ATAATCTA | 0.189 |
| GAAACGTA | 0.398 |
| AACCAGAA | 0.0649 |
| CCCGTACG | 0.0984 |
| CATAGAAC | -0.15 |
| ACGTGAAC | 0.311 |
| CACACGTG | 0.386 |
| AAATGATT | 0.263 |
| ATCGTAAT | 0.401 |
| ACGTATCC | 0.389 |
| AACCACGA | -0.0344 |
| CGTCACCA | 0.447 |
| AATTACAT | 0.375 |
| GGCAGATA | -0.0846 |
| AAGTAGGC | -0.0531 |
| GGACCATA | -0.148 |
| ACATCACA | 0.313 |
| ATAACGTC | 0.425 |
| GCCTAGAA | -0.121 |
| ACTCCACG | 0.0133 |

| Sequence | PBM E-score |
| --- | --- |
| AGTCCCTG | -0.259 |
| ACGTCGCC | 0.327 |
| TAGTCCAA | -0.132 |
| CAGTCGTC | 0.0351 |
| AAGATGAC | 0.337 |
| AGTACATA | 0.00479 |
| GCATCAGA | 0.113 |
| CGTCACGC | 0.433 |
| AATACGAC | 0.22 |
| GATACGGA | -0.0181 |
| GGTAAGAC | -0.0543 |
| CCGCGTCA | 0.377 |
| GGTGAGCA | -0.0791 |
| AACGTTAC | 0.321 |
| AGCTCAAT | 0.016 |
| CCGCCATC | -0.29 |
| GCGTACCA | 0.138 |
| GTCATTGA | 0.416 |
| AATTGCGT | 0.448 |
| AATACGCC | 0.198 |
| GGACATAA | 0.0688 |
| CCGCAATC | -0.102 |
| AGGCCTGC | -0.301 |
| TGCGTCCA | 0.155 |
| TATCGCCA | 0.0834 |
| ATTGCGCA | 0.251 |

| Sequence | PBM E-score |
| --- | --- |
| TCGTGACA | 0.129 |
| GACGTACA | 0.446 |
| ACCAACTG | -0.0438 |
| ACACGTTG | 0.188 |
| AGGTGTAT | 0.075 |
| ACATCTAG | -0.0627 |
| CTACGAAG | -0.0419 |
| ACGTATTA | 0.468 |
| CATTGGTC | -0.282 |
| CGTAACAC | 0.374 |
| ACGTCAAC | 0.469 |
| CTTTTTAA | 0.112 |
| CGATTACG | 0.448 |
| CGTGGTAC | 0.213 |
| CTACGTAC | 0.449 |
| TAGAGAGA | -0.0704 |
| CATGACAC | 0.258 |
| CACGTAAA | 0.437 |
| ATGTCAGG | 0.0993 |
| GCGGGTAC | -0.0713 |
| ACGATTTA | 0.328 |
| AAATTGGA | 0.0977 |
| ACCTGTAT | -0.105 |
| CAATGACA | 0.229 |
| ACATGACT | -0.0468 |
| CGTATTAG | 0.382 |

| Sequence | PBM E-score |
| --- | --- |
| GGTGGCAA | -0.169 |
| GAGGTAAC | 0.0793 |
| AGAGCAGG | -0.126 |
| CACGTCAC | 0.482 |
| TACACCGA | -0.177 |
| GCGTGCGA | -0.0187 |
| GGAACGGA | -0.185 |
| ATACGTTC | 0.374 |
| ACGTGGTC | 0.364 |
| ACTTATTA | 0.157 |
| GTTACGGA | 0.0875 |
| AGCACGTA | 0.406 |
| CACGTGAA | 0.319 |
| CGAAGAAG | 0.0371 |
| TGTCACAA | 0.133 |
| AAGTGACC | -0.141 |
| CCAGAGAC | -0.251 |
| GGAGCTAC | -0.112 |
| ATGTCAAG | 0.187 |
| CTCCGTAA | 0.0488 |
| ACAATAGC | -0.0393 |
| AGTACGTC | 0.435 |
| AAAACGAC | 0.113 |
| CGTCACAC | 0.437 |
| AACTGACA | 0.183 |
| ACCTGCGC | -0.192 |

| Sequence | PBM E-score |
| --- | --- |
| GATAGAGA | -0.084 |
| CTGTCATC | 0.0473 |
| CCTACAAA | -0.0324 |
| GCGTATGA | 0.337 |
| CAGATGAC | 0.37 |
| CGTATGTA | 0.367 |
| GTTACTCA | 0.0403 |
| AAAGACGT | 0.448 |
| GCCACGTA | 0.421 |
| CTCGTATA | 0.0394 |
| AATGACAC | 0.258 |
| CACTATCC | -0.124 |
| ACGCAATC | 0.411 |
| AGTGCTGG | -0.111 |
| CCACACAG | -0.208 |
| AGACTACG | 0.136 |
| ATTGCTTC | -0.109 |
| CAAAAATC | 0.131 |
| GAGATCGA | 0.0574 |
| AACTCGAG | -0.00786 |
| AACCCGTG | -0.216 |
| CTCACGAA | 0.138 |
